# Assay outcomes from PubChem.
# G9a block = G9a (human) methyltransferase inhibition; Q96KQ7; G9a H3K9 monomethylation, AlphaScreen, 2 h; Potency, µM (titrated, usually from 102 µM), for inactives: at the top dose activity, negative = inhibition, most hits filed as inhibitors; hit rate 8.8% among 350,000; AID 504332; further: potency means the concentration at half of the fitted maximal effect; on the % scale 0 is the no-effect control and ±100 the full control effect; nearly all actives have a fitted effect of over 75% in size
# Target sequence (Q96KQ7 913-1193 limits assumed): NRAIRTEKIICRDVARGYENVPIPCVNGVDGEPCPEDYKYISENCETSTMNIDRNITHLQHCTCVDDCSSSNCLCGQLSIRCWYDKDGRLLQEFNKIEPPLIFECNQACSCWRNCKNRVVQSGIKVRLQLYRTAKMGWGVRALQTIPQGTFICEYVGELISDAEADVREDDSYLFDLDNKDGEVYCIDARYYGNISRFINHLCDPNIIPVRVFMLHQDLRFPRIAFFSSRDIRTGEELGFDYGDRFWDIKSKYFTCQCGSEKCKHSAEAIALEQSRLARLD
#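 Methyltransferase reactions run at room temperature for 2 h (20 nM enzyme, 500 nM biotin-H3K9 peptide, 20 uM SAM) after a 15 min compound preincubation; product detected by AlphaScreen beads and anti-H3K9me1 antibody.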
# BAZ2B inh = BAZ2B (human) inhibition. Q9UIF8. AlphaScreen BAZ2B-H3K14Ac peptide displacement. Potency, µM (titrated, usually from 114 µM), inactives show at the top dose activity change, negative = inhibition, actives largely listed as inhibitors. hit rate 4.4% among 360,000. AID 504333; further: potency means the concentration at half of the fitted maximal effect; on the % scale 0 is the no-effect control and ±100 the full control effect; nearly all actives have a fitted effect of over 60% in size
#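 Multi-concentration screen (max 110 uM) measuring displacement of acetylated histone H3 peptide from BAZ2B by AlphaScreen, using 50 nM protein, 50 nM peptide and 10 ug/mL streptavidin donor plus Ni-chelate acceptor beads.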
# PLK1 PBD inh = PLK1 (human) polo-box domain binding inhibition | Plk1 PBD binding of FITC phosphopeptide, fluorescence polarization | hit rate 2.8% among 360,000 | Potency, µM, without a hit: max response, negative = inhibition, actives largely listed as inhibitors | AID 720504 | P53350; further: potency means the concentration at half of the fitted maximal effect; series mostly up to about 57 µM; on the % scale 0 is the no-effect control and ±100 the full control effect; nearly all actives have a fitted effect of over 65% in size
# JMJD2A Tudor = inhibitors of human JMJD2A Tudor domain; Potency, µM (top dose mostly 114 µM), for the others: at the top dose activity change, negative = inhibition, hits mostly inhibitors; AlphaScreen JMJD2A-Tudor / H3K4me3 peptide binding; hit rate 4.4% among 390,000; further: potency means the concentration at half of the fitted maximal effect; on the % scale 0 is the no-effect control and ±100 the full control effect; nearly all actives have a fitted effect of over 50% in size
# HP1b binding inh = HP1-beta chromodomain-methylated histone interaction inhibition. hit rate 0.56% among 390,000. P83916. Potency, µM (highest dose often 114 µM), without a hit: at the top dose activity change, negative = inhibition, actives largely listed as inhibitors. AlphaScreen HP1-beta / biotin-H3K9me3 peptide binding; further: potency means the concentration at half of the fitted maximal effect; nearly all actives have a fitted effect of over 70% in size
# Target sequence (P83916 whole entry, looked up): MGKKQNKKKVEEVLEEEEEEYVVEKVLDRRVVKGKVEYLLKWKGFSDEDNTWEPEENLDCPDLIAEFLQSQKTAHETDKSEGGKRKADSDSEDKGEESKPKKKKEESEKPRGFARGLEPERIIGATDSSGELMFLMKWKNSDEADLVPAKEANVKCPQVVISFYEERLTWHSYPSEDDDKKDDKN
#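 AlphaScreen: HP1-beta (50 nM) preformed 30 min with biotin-H3(1-18)K9me3 peptide (50 nM) in PBS pH 7.4, 0.01% Tween-20. Compound added for 30 min at RT, then streptavidin donor/nickel chelate acceptor beads (10 ug/mL) for 30 min.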
# PI5P4Ka inh = inhibitors of human PI5P4K alpha; P48426; PI5P4Kalpha enzyme, ADP-Glo luminescence, 60 min; stronger effect = lower value; max response, %; hit rate 1.2% among 330,000; AID 652105; active means max response of -50% or lower; inconclusive means between -30% and -50%; inactive means -30% or higher; further: value at the top dose of about 77 µM; on the % scale 0 is the no-effect control and ±100 the full control effect
#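 Quantitative HTS of the MLSMR library against PI5P4Kalpha with substrate. ATP added last at 5 microM final; room temperature, 60 minutes. Remaining ATP depleted, ADP converted and read as luminescence.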
# Active calls of the source: *; ? = inconclusive; . = no result given; [ ] = dose if it differs, or a comment. This is a sample that favours compounds with a hit; in the whole collection about 12% have one here. Unless noted, the call rests on the fitted dose curve; in most records, active means well fitted curve in the direction sought with a large enough effect; inconclusive means small, poorly fitted or top-dose-only effect, or another doubt; inactive means no such curve, though single readings can be large; an effect the other way counts as inactive or inconclusive.
SMILES,G9a block,BAZ2B inh,PLK1 PBD inh,JMJD2A Tudor,HP1b binding inh,PI5P4Ka inh
CCOC(=O)C1=NNC(C(=O)c2ccc(C)cc2)C1c1ccc(C)cc1 (centres undefined),79.4µM*,-2.5%,?,-18.8%[57.1 µM],-11.9%,5.9
COC(=O)c1ccccc1NC(=O)CC(NCc1ccccc1)C(=O)O (centres undefined),.,.,-8.6%,28.2µM*,20.9%,.
NC(=O)C1CCN(C(=O)C2c3ccccc3C(=O)N3CCc4ccccc4C23)CC1 (centres undefined),79.4µM*,?,-11.1%,-17.7%,8.7%,.
COc1ccccc1NS(=O)(=O)c1cccc(C(=O)NCC(c2ccc(F)cc2)N2CCOCC2)c1 (centres undefined),-29.6%,6.6%,-0.4%,-11.0%,23.1%,2.2
Cc1cc2oc(C(=O)Nc3ccc(S(=O)(=O)N4CCCCCC4)cc3)cc(=O)c2cc1C,8.5%[59 µM],-4.5%,.,-9.0%,28.6%,.
C#CCNC(=O)C1=C[C@H](C(C)(C)C)C[C@H](OCCCCO)O1,.,.,-2.3%,-11.7%,49.4%,12.0
O=C(N/N=C/C=C\c1ccco1)c1ccccn1,35.5µM*,56.2µM*,?,79.4µM*,?,-54.9*
COC(=O)c1c(-c2ccc(Cl)cc2)noc1N1CCN(c2ccc(OC)cc2)CC1,-41.5%[59 µM],0.5%,.,-7.8%,16.8%[57 µM],.
CC(C)NC(=O)N1CC[C@@]2(CCCN(C(=O)c3cnccn3)C2)C1,0.7%[12.7 µM],.,.,.,.,.
O=C(CSc1nnc(-c2ccco2)o1)N1CCN(c2ccccc2)CC1,4.1%,-3.3%,29.9µM*,?,-7.8%,-25.3
O=C(Nc1ccccc1F)Nc1ccccc1F,9.1%,-0.2%,0.8%,11.4%,50.8%,-0.3
O=C(Nc1cccc(C(F)(F)F)c1)c1cc2nc(-c3ccc4c(c3)OCO4)cc(C(F)(F)F)n2n1,-3.8%[59 µM],-18.7%,.,-9.0%,23.7%,.
O=C(O)C(c1ccccc1)N1C(=O)/C(=C\c2ccc(-c3ccc(Br)cc3)o2)SC1=S (centres undefined),39.8µM*,20µM*,-9.4%,20µM*,?,?
Cc1cc[n+]2c3c(cccc13)CCC2,?,0.7%,13.4µM*,?,-14.2%,.
Cc1ccc(NNC(=O)c2c(C)noc2C)cc1Cl,7.08µM*,-11.1%,-10.1%,-10.3%,67.7%,2.0
CCS(=O)(=O)c1nc(S(=O)(=O)c2ccc(Cl)cc2)c(NCc2ccc(Cl)cc2)s1,1.8%[59 µM],0.5%,.,-15.8%,25.3%,.
O=c1ccn(CCCBr)c(=O)[nH]1,39.8µM*,-3.6%,1.8%,4.1%,39.2%,0.5
O=C(CCC(C(=O)c1ccccc1)c1ccccc1)c1ccccc1 (centres undefined),.,.,5.6%,.,.,8.7
Cc1ccc(OCCCn2c(-c3ccc(Cl)cc3)nc3ccccc3c2=O)c(C)c1,-40.7%[59 µM],12.8%,.,20.1%,40.4%,.
COc1ccc(CCC(=O)N2CCCC(Nc3ccc(OC)cc3)C2)cc1 (centres undefined),39.8µM*,?,-5.6%,-28.3%,-10.6%,3.0
CC1CCCN(c2nc(N(C)c3ccccc3)nc(N)c2[N+](=O)[O-])C1 (centres undefined),31.6µM*,?,-4.1%,?,?,12.3
CCOC(=O)c1ccc(CN(Cc2ccccc2C)S(=O)(=O)c2ccc(F)c(C(=O)Nc3cccc(OC)c3)c2)cc1,-3.3%[59 µM],5.8%,.,-14.4%,17.4%,.
CCOc1ccc(CCNC(=O)c2cc3c(=O)oc4ccc(C)cc4c3s2)cc1OCC,-8.7%[59 µM],-3.8%,.,?,13.0%,.
CCOC(=O)c1ccc(NC(=O)N2CCN(c3ccccc3OC)CC2)cc1,0.0%,-27.8%,-15.7%,79.4µM*,-6.2%,0.8
CN(CC(=O)Nc1ccc(F)c(F)c1F)C(=O)C1CCN(C(=O)Nc2ccccc2)CC1,0.8%,-2.9%,-2.0%,-17.8%,9.2%,2.4
SMILES,G9a block,BAZ2B inh,PLK1 PBD inh,JMJD2A Tudor,HP1b binding inh,PI5P4Ka inh
COc1ccc(CNC(=O)[C@H](Cc2ccccc2)NC(=O)C2CCNCC2)cc1,50.1µM*,-4.1%,-12.1%,-6.2%,35.9%,3.4
Cc1nn(CC(=O)N(C)c2c(N)n(Cc3ccccc3)c(=O)[nH]c2=O)c(C)c1[N+](=O)[O-],10.3%[12.7 µM],-3.3%,-7.6%,-2.1%,14.5%,-1.3
Fc1ccc(-c2ccnc(=S)[nH]2)cc1,-49.0%[12.7 µM],1.6%,9.47µM*,4.9%,15.9%,.
O=C(C1CCN(S(=O)(=O)c2ccccc2F)CC1)N1CCN(Cc2ccc3c(c2)OCO3)CC1,2.9%[12.7 µM],6.8%,-7.7%,-20.1%,24.7%,-0.4
CCc1nn(CC(=O)NCCCN2CCN(C)CC2)c(=O)c2cc3sc(C)cc3n12,.,-4.3%,-8.0%,-14.2%,75.7%,-2.4
CCc1nnc(NC(=O)CCN2C(=O)/C(=C/c3cc(OC)c(OC)c(OC)c3)SC2=S)s1,11.8%,-11.2%,13.9%,0.0%,16.6%,0.1
CCOc1ccc(C(=O)CCC(=O)Nc2ncccc2O)cc1,1.1%[2.33 µM],56.2µM*,-12.5%,-31.0%,13.0%,?
O=C(NN1CCN(Cc2ccccc2)CC1)c1ccc(Cl)cc1,?,-14.2%,1.9%,-5.9%,18.9%,8.7
CN1CCCN(S(=O)(=O)c2ccc(O)c(C(=O)O)c2)CC1,79.4µM*,-12.0%,3.4%,-14.7%,22.0%,-5.5
O=C(CN1CCN(C2CCCCC2)CC1)NCCC1=CCCCC1,.,50.1µM*,-1.3%,12.6µM*,?,.
O=C(CNC(=O)c1ccc(Br)o1)Nc1cccc(S(=O)(=O)N2CCOCC2)c1,50.1µM*,-1.1%,-9.9%,-22.8%,-3.1%,-11.2
Cc1ccc(-c2nc(CN3CCCCC3c3cccc(F)c3)c(C)o2)o1 (centres undefined),39.8µM*,-38.6%,2.7%,?,-21.0%,-9.2
O=C(Oc1cc(Cl)ccc1Cl)c1ccc(N2CCOCC2)c([N+](=O)[O-])c1,?,?,3.6%,35.5µM*,?,14.8
O=[N+]([O-])c1ccc(-c2csc(NN=C3CCCC3)n2)cc1,50.1µM*,-1.2%,-12.5%,-27.7%,18.4%,-1.4
COc1ccc(C)cc1NC(=O)c1ccc(=O)n(Cc2ccccc2)c1,-2.1%[59 µM],-0.9%,.,-1.9%,20.2%,.
CC(=O)c1cccc(NC2c3ncccc3C(=O)N2Cc2ccco2)c1 (centres undefined),50.1µM*,-30.7%,-9.6%,-12.6%,25.3%,.
Cc1nc(NCc2ccco2)c2c(C)c(C)sc2n1,8.91µM*,28.2µM*,-1.5%,3.16µM*,?,.
CCOC(=O)N(C)c1c(CC)nc2c(OCc3cc(Cl)cc(Cl)c3)cccn12,.,.,-2.0%,.,.,2.1
COc1cc2[nH]c(=S)nc(NCc3ccc(C)cc3)c2cc1OC,-14.7%,3.5%,-14.6%,-6.7%,60.2%,3.7
O=S(=O)(Nc1ccc(N2CCOCC2)cc1)c1ccc(F)cc1,?,-26.6%,2.2%,-17.2%,-0.4%,1.5
